# Measurements reported in PubChem BioAssay (Tox21).
# Results filed as inconclusive are left out. Activity calls are given as the source filed them. Calls follow the shape of the dose curve; as a rule, active = well fitted cell-killing curve with a large enough effect in the repeat runs; inconclusive = weak or mixed curves, or effect the other way; inactive = flat fitted curve, though single readings scatter.
# Assay: cAMP Responsive Elements (CRE) small molecule agonists, cell-based qHTS assay: qHTS cell viability counter screen (AID 2060914);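 also: viability read after 3 h of compound exposure; nearly all actives have a fitted effect of over 50% in size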
# Conditions: CRE-bla HEK293T viability, CellTiter-Glo luminescence, 5 h; series mostly up to 92.4 µM; activity change, negative = cytotoxicity: at the top concentration
# Excerpt: National Center for Advancing Translational Sciences [NCATS]
# Division of Preclinical Innovation [DPI]
# U.S. Environmental Protection Agency [EPA]
# National Institutes of Environmental Health Sciences [NIEHS]
# National Toxicology Program [NTP]
# U.S. Food and Drug Administration [FDA]
# CREB (cyclic-AMP Responsive Element Binding Protein) is a cellular transcription factor. It binds to certain DNA sequences called cAMP Responsive Elements (CRE) and regulates the transcription of the genes. […] This cell line can be used to find agonists/antagonists of the cyclic AMP signaling pathway. The activation of the report gene under culture conditions can be detected by fluorescence intensity. This cell line has been used to screen the Tox21 10K compound library to identify agonists that induce oxidative stress. The cytotoxicity of the Tox21 compound library against the CRE-bla cell line was tested in parallel by measuring the cell viability using CellTiter-Glo assay (Promega, Madison, WI) in the same wells.
# Tox21 Assay Protocol Summary:
# CRE-bla Hek 293T cells were suspended in assay medium (DMEM containing 10% dialyzed FBS, 0.1 mM NEAA, 1 mM sodium pyruvate and 25 mM HEPES) and dispensed at 2,000 cells/5 uL /well into 1536-well black wall/clear bottom plates using a Multidrop Combi (ThermoFisher Scientific, Waltham, MA) dispenser. After the assay plates were incubated at 37 C/5% CO2 for 18 hrs, 23 nL of compounds dissolved in DMSO, positive controls or DMSO only was transferred to the assay plate by a pintool workstation (Kalypsys, San Diego, CA). After the plates were incubated at 37 C/5% CO2 for 3 hrs, 1 uL of LiveBLAzer B/G FRET substrate (Invitrogen, Carlsbad, CA) was added to each well using Bioraptr Flying Reagent Dispenser (FRD, Aurora Discovery, San Diego, CA). The plates were incubated at room temperature for 2 h, then fluorescence intensities were measured using an Envision plate reader (PerkinElmer, Shelton, CT) at Excitation 405nm, Emission 460nm and 530nm. The % activity was determined from the ratio of 460nm/530nm. For cell viability readout that measures cytotoxicity, 4 uL /well of CellTiter-Glo reagent was added into the assay plates using Bioraptr FRD. After 30 min incubation at room temperature, the luminescence intensity in the assay plates was measured using a ViewLux (PerkinElmer, Shelton, CT) plate reader.
# % is scaled to controls: 0 for no effect and ±100 for the full control effect.
SMILES,"activity change, negative = cytotoxicity",Potency
CC(=O)O[Si](C)(OC(C)=O)OC(C)=O,5.47% (inactive),
COc1cccc2c1C(=O)c1c(O)c3c(c(O)c1C2=O)C[C@@](O)(C(=O)CO)C[C@@H]3O[C@H]1C[C@H](N)[C@H](O)[C@H](C)O1,,inactive
CC(C)OC=O,,inactive
C=CC(C)(CCC=C(C)C)OC(=O)CC(C)C (stereo not given),0.34% (inactive),
C1CCN(CN2CCCCC2)CC1,0.294% (inactive),
c1ccc2sc(SSN3CCOCC3)nc2c1,,inactive
CCO[Si](CC(C)C)(OCC)OCC,0.0695% (inactive),
C=Cc1ccncc1,-4.89% (inactive),
C/C=C(\C)C(C)=O,1.36% (inactive),
CC(C)(O)C(=O)c1ccc(OCCO)cc1,-4.1% (inactive),
CCCCC/C(C=O)=C\c1ccccc1,,inactive
OCCc1ccccn1,6.95% (inactive),
CCCCN(CCO)CCCC,-21.3% (inactive),
CC(CC(=O)O)CC(C)(C)C (stereo not given),5.01% (inactive),
N[C@@H](Cc1c[nH]c2ccccc12)C(=O)O,,inactive
O=C(O)CCn1c2c(c3ccccc31)C[C@H](NS(=O)(=O)c1ccc(F)cc1)CC2,10.4% [at 42.5 µM] (inactive),
COC(=O)c1cc(Cl)ccc1NS(=O)(=O)C(F)(F)F,-0.91% [at 42.5 µM] (inactive),
NS(=O)(=O)c1ccc(N2CCCCS2(=O)=O)cc1,2.73% [at 42.5 µM] (inactive),
O=C(O)C(=O)Cc1ccccc1,13.2% (inactive),
Cc1ccc2nc(N)[nH]c(=O)c2c1Sc1ccncc1,-19% [at 42.5 µM] (inactive),

SMILES,"activity change, negative = cytotoxicity",Potency
OCC(CBr)(CBr)CBr,-8.73% (inactive),
CC/C(=C\C(=N/O)C(N)=O)C(C)[N+](=O)[O-] (stereo not given),-2.73% (inactive),
FC(F)(F)C(F)(F)C(F)(F)C(F)(F)CCI,-0.634% [at 42.5 µM] (inactive),
CCCN1C=CN(C)C1,,inactive
Nc1nc2ncc(CNc3ccc(C(=O)N[C@@H](CCC(=O)O)C(=O)O)cc3)nc2c(=O)[nH]1,,inactive
CC(=O)c1ccccc1[N+](=O)[O-],8.96% (inactive),
O=C1OC2(c3ccccc31)c1cc(I)c(O)c(I)c1Oc1c2cc(I)c(O)c1I,,inactive
CC(=O)OCC(=O)[C@H]1CC[C@H]2[C@@H]3CCC4=CC(=O)CC[C@]4(C)[C@H]3CC[C@]12C,-1.4% [at 42.5 µM] (inactive),
CN(C)CCCO[C@@H]1[C@H]2OC(C)(C)O[C@H]2O[C@@H]1C(O)CO (stereo not given in full),-0.0217% [at 42.5 µM] (inactive),
S=C(S)NCCNC(=S)S,-16.8% (inactive),
O=P(O)(OCc1ccccc1)OCc1ccccc1,1.12% (inactive),
C1CC(COCC2CO2)CCC1COCC1CO1 (stereo not given),-5.06% (inactive),
CCCC(C)CO (stereo not given),1.25% (inactive),
C[C@@H]1O[C@@H](OC[C@H]2O[C@@H](Oc3c(-c4ccc(O)c(O)c4)oc4cc(O)cc(O)c4c3=O)[C@H](O)[C@@H](O)[C@@H]2O)[C@H](O)[C@H](O)[C@H]1O,,inactive
CNS(=O)(=O)c1cc(C(=O)N2CCC(CCN3C4CCC3CC(n3c(C)nc5ccccc53)C4)(c3cccc(F)c3)CC2)c(Cl)cc1F (stereo not given),2.88% (inactive),
CC(C)OC(=O)CCCCC(=O)OC(C)C,-13.3% (inactive),
CCCCCCCCCC=O,11.9% (inactive),
O=Cc1cc(O)ccc1Br,-0.0241% (inactive),
CCc1cc(Cl)c(OC)c(C(=O)NC[C@@H]2CCCN2CC)c1O,1.22% [at 42.5 µM] (inactive),
C=CCCCCCCCCCCC,-4.53% [at 8.39 µM] (inactive),
